HIF-2a inh: HIF-2a inhibition; 786-0 RCC cells HIF-2a reporter, luciferase luminescence, overnight; inhibition, % at 18.8 µM; 0.72% of 360,000 active; AID 624352;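 active means inhibition of the luminescence signal of 40% or more relative to plate controls, in a single-dose primary screen at 18.75 µM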
TROY signal inh: blocks TROY-dependent signaling in reporter cells; 0.98% of 360,000 active; Q293 LMP1-TROYcd NF-kB luciferase reporter, 4 h; inhibition, % at 10 µM; AID 1347056;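 active means compounds whose plate-normalised and pattern-corrected inhibition of the luciferase reporter signal at the single screening dose is 50% or more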
CF NFkB block: blocks PAF-induced NF-kB reporter in cystic fibrosis cells. KKLEB NF-kB-GFP reporter, GFP fluorescence overnight. inhibition, % at 5 µM. 0.86% of 360,000 active. AID 588850;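 active means at least 50% inhibition at 5 µM, scaled per plate between neutral and stimulator controls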;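 further: PAF is a Pseudomonas aeruginosa culture filtrate used as stimulus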
Peg3 promoter: Peg3 promoter activity inhibition; inhibition, % at 20 µM; 1.7% of 360,000 active; HeLa PEG-Prom luciferase reporter, luminescence, overnight; AID 588405;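 active means inhibition of at least 50% at 20 µM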
TWEAK Fn14 block: blocks TWEAK-Fn14 interaction in a reporter cell assay | TWEAK-stimulated Fn14 reporter cells, luciferase luminescence, 8 h | inhibition, % at 10 µM | 2% of 360,000 active | AID 1159606; in the data active means inhibition above about 50%
KKLEB cytotox: CF airway cell cytotoxicity counter-screen; KKLEB CF airway cells viability, ATPlite luminescence, overnight; hits give low values; cells stimulated with P. aeruginosa culture filtrate; 0.36% of 360,000 active; activity change (cytotoxicity), % at 5 µM; AID 602141;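 active means corrected activity change at or below -50% at 5 µM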
Numbers stand for hits; n = inactive; x = no result shown. Most compounds without a hit are left out; they make up all but 4% or so of the library.

SMILES	HIF-2a inh	TROY signal inh	CF NFkB block	Peg3 promoter	TWEAK Fn14 block	KKLEB cytotox
COc1ccc(C(c2nnnn2C2CCCCC2)N2CCC3(CC2)C(=O)NCN3c2ccccc2)cc1 (stereo not given)	n	n	n	n	n	n
CCn1c(O)c(C=Nc2ccc(N3CCOCC3)cc2)c(=O)n(CC)c1=S	n	n	56.9	n	n	n
Cc1cccc(C)c1-n1nnnc1C(c1cccs1)N1CCC(n2c(=O)[nH]c3ccccc32)CC1 (stereo not given)	n	n	n	n	n	n
Cc1ccc(C(=O)C2CN(C)CC2C(=O)c2ccc(C)cc2)cc1 (stereo not given)	n	n	n	n	n	n
O=C1NC(=O)N(CCc2ccc(F)cc2)C(=O)/C1=C\C=C\c1ccccc1	n	n	89	n	98	n
Cc1ccc(NC(=O)c2ncn(CCCNCCN3CCOCC3)n2)cc1C	n	n	n	n	70	n
O=C(N=Nc1c(O)[nH]c(=O)[nH]c1=O)C1COc2ccccc2O1 (stereo not given)	n	n	n	n	n	n
O=c1[nH]c(=O)n(-c2cccc3ccccc23)c(O)c1C=NCCCn1ccnc1	n	n	n	n	62	n
COCCn1c(-c2ccccc2)cc(C(=O)O)c1C	n	n	n	n	n	n
COCCNC(=O)c1c(NC(=O)c2ccc(Br)o2)n(Cc2ccccc2)c2nc3ccccc3nc12	n	68	n	n	58	n
CCCCCCC(C)(C)c1ccc([C@@H]2C[C@H](O)CC[C@H]2CCCO)c(O)c1	n	n	n	83	n	n
COc1ccc2[nH]c(C)c(CCNCc3cn(C)c4ccccc34)c2c1	n	n	n	87	n	n
CCC1CN2CCc3cc(OC)c(OC)cc3C2CC1CC1NCCc2c1[nH]c1ccc(O)cc21 (stereo not given)	57	85	89	99	99	n
COc1ccc(C(c2nnnn2C2CCCC2)N2CCC3(CC2)C(=O)NCN3c2ccccc2)cc1 (stereo not given)	n	56	n	n	n	n
CCN(CC)c1ccc(C=C2C(=O)NC(=S)NC2=O)cc1	68	n	66	104	n	n
CSCCC(c1nnnn1Cc1ccccc1)N1CCC(n2c(=O)[nH]c3ccccc32)CC1 (stereo not given)	n	n	87	65	n	-104
O=c1[nH]c2ccccc2n1C1CCN(C(c2nnnn2C2CCCCC2)C2CC2)CC1 (stereo not given)	n	n	n	n	n	n
O=c1[nH]c2ccccc2n1C1CCN(C(c2ccccc2OC(F)(F)F)c2nnnn2Cc2ccccc2)CC1 (stereo not given)	n	61	82	92	61	-54
COc1ccc(C(=O)C2CCCN(CCO)C2)c(C)c1 (stereo not given)	n	n	n	n	n	n
Cc1ccc(C(=O)C2CN3CCC2CC3)cc1 (stereo not given)	n	x	n	n	84	n
NC(Cc1ccc(Cl)cc1)c1csc(Nc2ncccn2)n1 (stereo not given)	n	n	n	n	58	n
Cc1ccc(Cn2cc(C=O)c(-c3ccc(C)cc3)n2)cc1	n	n	n	n	n	n
CCC(=O)N1N=C(c2c(O)n(CCc3ccccc3)c(=O)[nH]c2=O)CC1c1ccc(OC)c(OC)c1 (stereo not given)	n	n	n	n	n	n
O=C(c1c[nH]c2ccc(S(=O)(=O)N3CCC4(CC3)OCCO4)cc2c1=O)N1CCC2(CC1)OCCO2	n	n	n	n	n	n
CCCC1CCCCC12C(=O)NC(=O)NC2=O (stereo not given)	n	n	n	n	n	n
SMILES	HIF-2a inh	TROY signal inh	CF NFkB block	Peg3 promoter	TWEAK Fn14 block	KKLEB cytotox
CC(Cc1ccccc1)NC(=O)NC(C)Cc1ccccc1 (stereo not given)	n	n	n	n	n	n
CC(Cc1ccccc1)[n+]1cc(/N=C(\[O-])Nc2ccccc2)on1 (stereo not given)	n	n	n	n	n	n
Fc1ccc(C(OCCN2CCN(CCCc3ccccc3)CC2)c2ccc(F)cc2)cc1	n	n	n	67	n	n
O=c1[nH]c2ccccc2n1C1CCN(C(CCc2ccccc2)c2nnnn2C2CCCCC2)CC1 (stereo not given)	n	53	86	98	69	-69
CC1=NN(c2ccccc2)C(=O)C1/C=C1\C(=O)NC(=O)N(c2cc(C)cc(C)c2)C1=O (stereo not given)	n	n	n	n	n	n
COc1cccc(CNCCc2c[nH]c3ccccc23)c1	n	n	n	n	n	n
CCOc1ccc(N2C(=O)/C(=C/c3ccco3)C(=O)NC2=S)cc1	n	n	n	n	57	n
CN1CC(C(=O)c2ccc([N+](=O)[O-])cc2)C(c2ccc(Cl)cc2)C1 (stereo not given)	n	n	n	n	n	n

Compound activity from PubChem BioAssay.
